Our source for the outcome and AC50 values is PubChem BioAssay (EPA / NIEHS).

Read-out in test [1]: HMG-CoA synthase (HMGCS2), HMGCS2 (gene 3158)
Briefly: CLD_HMGCS2_48hr: CellzDirect (CLD) Gene Expression Assay for HMG-CoA synthase (HMGCS2) at 48 hours (AID 2283711). The procedure, abridged: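 mRNA induction read by qNPA chemiluminescence, 48 h after dosing. Cultured primary human liver cells (two donor preparations) received fresh compound daily over two days against 0.2% DMSO vehicle; morphology-based cytotoxicity noted alongside.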

Test [2] in a line: STM_H9_OrnithineISnorm_perc: Stemina devTOX quickPredict H9 human embryonic stem cell (hESC)-based Assay for Ornithine (ORN) Metabolite Biomarker, Normalized (AID 2283712; active means hit-call score of the fitted dose curve at least 0.9, where 1 is the maximum; inactive means score below 0.9;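 further: ornithine released into spent medium during last day measured by mass spectrometry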). An outline of the steps:
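UPLC-HRMS readout: endogenous ornithine EIC area / 13C-ORN internal standard, then % of 0.1% DMSO median. H9 hESCs (pluripotent), 72h exposure, re-dosed with fresh media q24h; last 24-h spent media, deproteinized in 40% acetonitrile.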

Test [3] in a line: STM_H9_CystineISnorm_perc: Stemina devTOX quickPredict H9 human embryonic stem cell (hESC)-based Assay for Cystine (CYSS) Metabolite Biomarker, Normalized (AID 2283713; active means hit-call score of the fitted dose curve at least 0.9, where 1 is the maximum; inactive means score below 0.9). An outline of the steps: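 UPLC-HRMS read-out: endogenous cystine peak area in spent medium, normalized to isotope-labeled internal standard and to median of 0.1% DMSO controls. Pluripotent H9 cells, 72h exposure, daily medium/compound replenishment; medium from last 24h sampled.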

A short description of test [4]: STM_H9_OrnCyssISnorm_ratio: Stemina devTOX quickPredict H9 human embryonic stem cell (hESC)-based Assay for Ornithine (ORN):Cystine (CYSS) Ratio (AID 2283714). The procedure, abridged:
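Ratio of internal-standard-normalized ornithine to cystine, measured by UPLC-HRMS in spent media from the last 24 h. H9 cells kept pluripotent, dosed 72 h with daily media and compound renewal; DMSO 0.1% serves as baseline.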

Test [5] in a line: Tanguay_ZF_120hpf_ActivityScore_legacy: (Legacy) Oregon State University Tanguay Lab 120 Hour Post-fertilization zebrafish Assay Score for Activity (AID 2283742).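 On AC50: dechorionated Tropical 5D wild-type zebrafish embryos held singly per well.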 An outline of the steps: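 Binary scoring of mortality and morphology by brightfield at 24 and 120 hpf, summarised into one activity score from 18 components relative to DMSO. Wild-type Tropical 5D zebrafish, chorion removed at 4 hpf, static exposure 6–120 hpf, 28 °C.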

Test [6] can be described thus: CEETOX_H295R_MTT_cell_viability: Viability Assessment in the CeeTox HT-H295R MTT Assay (AID 2283718; active means hit-call score of the fitted dose curve at least 0.9, where 1 is the maximum; inactive means score below 0.9;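 on AC50: curve fitted both ways so AC50 may mark viability loss or gain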). An outline of the steps:
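MTT reduction (0.5 mg/ml, 4 h at 37 C; absorbance at 570 and 650 nm) gave viability as background-corrected percent change versus controls. H295R cells had 48 h forskolin (10 uM) prestimulation, then 48 h chemical exposure at 0.1% DMSO.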

For test [7], the system named is Thyroperoxidase (TPO), gene 445522. Nature of the test: CCTE_Simmons_GUA_TPO: CCTE's Guaiacol Assay for Thyroperoxidase (TPO) Inhibition, Simmons Lab (AID 2283750). An outline of the steps:
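Porcine thyroid microsomes (25 ug) in 200mM potassium phosphate, preincubated 30 s at 37C with compound (8 concentrations, 5 nM–87.5 uM) and 35mM guaiacol; 1mM H2O2 starts reaction. Absorbance change at 450nm over first 80 s; loss of signal versus DMSO, three replicates.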

Test [8] can be described thus: ArunA_CellTiter_hNC: Viability Assessment in the ArunA Biomedical's Oris Neural Crest (hNC) Cell Migration Assay (AID 2283752). The procedure, abridged: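 hNC cells (H9 ESC-derived), 60,000/well, Matrigel, LIF + bFGF medium; 16 h 37C attachment; 72 h compound in test medium; CellTiter Aqueous One read-out; loss-of-signal vs DMSO baseline.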
Test [9] in a line: ArunA_CellTiter_hNP: Viability Assessment in the ArunA Biomedical's Oris Neural Crest (hNC) Cell Migration Assay (AID 2283753). The procedure, abridged: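 Viability read with CellTiter 96 Aqueous One after 72 h chemical exposure of human hNP1 neuroprogenitors, which were plated on Matrigel in LIF/bFGF medium 16 h beforehand. Endpoint fitted in positive direction relative to DMSO.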

The nature of test [10]: ArunA_Migration_hNC: ArunA Biomedical's Oris Neural Crest (hNC) Cell Migration Assay (AID 2283755). An outline of the steps:
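Calcein-AM fluorescence (ex494 nm/em 517 nm) in the stopper-defined detection zone quantifies migration of hNC cells after 72 h chemical exposure; 60,000 cells/well plated on Matrigel with LIF and bFGF, 16 h pre-incubation. DMSO baseline.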

Test [11] is described as follows: ArunA_NOG_NucleusCount: ArunA Biomedical's Neurite Outgrowth (NOG) Assay for Nucleus Count (AID 2283756). The procedure, abridged: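 Viable neuron count, from Hoechst nuclei passing size and intensity gates, imaged at 20x on differentiated H9-derived human neurons. Exposure lasted 48 h from seeding; activity was scored relative to DMSO.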
The target of test [12] is Luciferin 4-monooxygenase (Photinus pyralis) (UniProt P08659). Nature of the test: CCTE_Simmons_QuantiLum_inhib_2: CCTE's Firefly Luciferase Inhibition Assay, Simmons Lab (AID 2283767).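 On AC50: potency for inhibitors that lower luciferase luminescence relative to DMSO.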 An outline of the steps: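 Cell-free QuantiLum luciferase, 5 ng/well; compounds 5 nM–87.5 uM final, 8 conc, 0.5% DMSO; 30 min, 37C, dark. Detection reagent (150 uM D-luciferin, 147 uM dATP, CoA, DTT, pH 7.8 final) injected per well, kinetic luminescence. Triplicate biological replicates.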
Sequence of Luciferin 4-monooxygenase (Photinus pyralis) (P08659 whole entry, looked up): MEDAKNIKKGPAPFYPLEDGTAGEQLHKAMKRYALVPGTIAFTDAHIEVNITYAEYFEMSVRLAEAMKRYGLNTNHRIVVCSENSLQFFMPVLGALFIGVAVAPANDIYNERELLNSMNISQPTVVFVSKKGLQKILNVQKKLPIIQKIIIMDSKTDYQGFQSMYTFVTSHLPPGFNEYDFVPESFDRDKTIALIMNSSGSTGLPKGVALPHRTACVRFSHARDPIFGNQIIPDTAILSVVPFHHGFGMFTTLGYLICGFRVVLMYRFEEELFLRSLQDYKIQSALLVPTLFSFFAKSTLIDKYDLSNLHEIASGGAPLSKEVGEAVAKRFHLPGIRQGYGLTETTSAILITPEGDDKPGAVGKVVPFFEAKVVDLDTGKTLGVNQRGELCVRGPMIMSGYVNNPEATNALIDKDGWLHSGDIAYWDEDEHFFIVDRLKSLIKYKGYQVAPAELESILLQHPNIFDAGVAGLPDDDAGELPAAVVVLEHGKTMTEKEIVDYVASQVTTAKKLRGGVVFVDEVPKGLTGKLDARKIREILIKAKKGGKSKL

Read-out in test [13]: sulfotransferase (SULT2A), SULT2A1 (gene 6822)
Nature of the test: CLD_SULT2A_48hr: CellzDirect (CLD) Gene Expression Assay for sulfotransferase (SULT2A) at 48 hours (AID 2283710).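 Further: hits raise SULT2A1 transcript above the 0.2% DMSO vehicle baseline.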 The procedure, abridged:
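SULT2A1 transcript measured by qNPA chemiluminescence in human primary hepatocyte cultures after 48 h, with fresh dosing solutions on two consecutive days; gain-of-signal fitting against 0.2% DMSO vehicle; cytotoxicity annotated from phase-contrast morphology.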

The nature of test [14]: ArunA_NOG_NeuriteLength: ArunA Biomedical's Neurite Outgrowth (NOG) Assay for Neurite Length (AID 2283757). An outline of the steps:
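Total neurite length per neuron, from traced βIII-tubulin-labelled processes longer than 10 um on viable Hoechst-gated cells, was scored as decrease from DMSO. Cells were hESC (H9)-derived neurons given 48 h chemical exposure immediately after seeding.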

Test [15] is described as follows: ArunA_NOG_NeuritesPerNeuron: ArunA Biomedical's Neurite Outgrowth (NOG) Assay for Neurites Per Neuron (AID 2283758). An outline of the steps: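 Differentiated human H9-derived neurons exposed to chemicals for 48 h from seeding, then stained with Hoechst and βIII-tubulin/DyLight 488. Automated imaging counted neurites (processes >10 um) per valid neuron; loss of signal versus DMSO scored.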

The subject of test [16] is chicken Androgen Receptor (AR), gene 422165. Nature of the test: ATG_chAR_XSP1: Attagene TRANS-FACTORIAL Multi-Species (XSP1) HepG2 Assay for chicken Androgen Receptor (AR) (AID 2283768). The procedure, abridged: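 Reporter mRNA read by RT-PCR with fluorescent labelling and capillary electrophoresis 24 h after chemical dosing of transiently transfected HepG2 cells. Chicken AR-Gal4 chimera, partially stimulated with 3 nM 6-alpha-fluorotestosterone; activity fitted upward relative to DMSO.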

For test [17], the system named is frog Androgen Receptor (AR), gene 399456. Nature of the test: ATG_frAR_XSP1: Attagene TRANS-FACTORIAL Multi-Species (XSP1) HepG2 Assay for frog Androgen Receptor (AR) (AID 2283770).

Records with an inconclusive call do not appear. Where a structure was tested more than once in an assay, its records may differ in their call. The source made the active and inactive calls. How the source made its calls, unless noted: active means hit-call score of the fitted dose curve at least 0.9, where 1 is the maximum; inconclusive means response in the unintended direction; inactive means score below 0.9.

A word on the AC50: it is the concentration giving half of the maximal activity seen. `O=C(O)C1(C(=O)Nc2ccc(Cl)cc2Cl)CC1`: the outcome in test [1], in test [2] and in test [3] was inactive. Besides, the results for the AC50 in [4] and in [5] were 9.92 µM (active) and 19.6 µM (active), respectively.
As for `C=CCOC(Cn1ccnc1)c1ccc(Cl)cc1Cl` (stereo unspecified), the result in test [2], in [3] and in [6] was inactive. In addition, the AC50 in test [5] is 11.7 µM (active).
In the case of `C[C@]12C[C@H](O)[C@H]3[C@@H](CCC4=CC(=O)CC[C@@]43C)[C@@H]1CC[C@@H]2C(=O)CO`, the concentration at half-maximal activity (AC50) was 77 µM (active) in [2], 81.5 µM (active) in [3] and 93.8 µM (active) in test [4]. Besides, the compound was classed as inactive in [6] and in [5].
In the case of `COC(=O)c1ccccc1S(=O)(=O)NC(=O)Nc1nc(OC(F)F)cc(OC(F)F)n1`, in test [1], the result was inactive.
Turning to `CCOC(=O)c1ccc(O)cc1`, the call in [6] and in [5] was inactive.
As to `CC(=O)S[C@@H]1CC2=CC(=O)CC[C@]2(C)[C@H]2CC[C@@]3(C)[C@@H](CC[C@@]34CCC(=O)O4)[C@H]12`, the outcome in test [6] and in test [5] was inactive.
For `CCCCOC(=O)[C@@H](C)Oc1ccc(Oc2ccc(C(F)(F)F)cn2)cc1`, the compound was called inactive in [1], in test [6] and in [5]. The concentration at half-maximal activity (AC50) is 80.7 µM (active) in test [2], 42.8 µM (active) in [3] and 52.8 µM (active) in test [4].
For the compound `N[C@@H](Cc1cc(I)c(Oc2ccc(O)c(I)c2)c(I)c1)C(=O)O`, the outcome in test [2], in test [3], in test [4], in [9], in [11] and in test [12] was inactive. Moreover, the AC50 in [5] was 0.287 µM (active); in test [7] it was 13.1 µM (active); in [8], 33 µM (active); in test [10] it was 56.2 µM (active).
For the compound `CCN(CC)C(=O)c1cccc(C)c1`, the compound was called inactive in [13] and in [5].
`COCCO`: the result in test [13] and in test [5] was inactive.
Regarding `Oc1ccc(C(c2ccc(O)cc2)C(Cl)(Cl)Cl)cc1`, the compound was classed as inactive in test [1], in [3], in test [6] and in [12]. The AC50 in test [2] was 0.00653 µM (active); in [5], 30.8 µM (active).
Regarding `CC(=O)[C@H]1CC[C@H]2[C@@H]3CCC4=CC(=O)CC[C@]4(C)[C@H]3CC[C@]12C`, the compound was called inactive in test [6] and in test [5].
Take `O=C(Nc1ccc([N+](=O)[O-])cc1Cl)c1cc(Cl)ccc1O`: the result in test [2], in test [3], in test [4], in [6], in test [5] and in test [12] was inactive.
For the compound `S=C(S)NCCNC(=S)S.[Mn+2].[S-]C([S-])=NCCN=C([S-])[S-].[Zn+2]`, the outcome in test [2], in test [3], in [4], in test [5], in test [11] and in test [14] was inactive. The compound was called inactive in test [15] and in [12]. In addition, the concentration at half-maximal activity (AC50) is 1.19 µM (active) in [6]; 0.00112 µM (active) in [5]; 9.92 µM (active) in [8]; 83.4 µM (active) in test [9]; 50 µM (active) in [10]; 22.6 µM (active) [middle of 4 runs] in test [12].
Regarding `S=C([S-])NCCNC(=S)[S-].[Mn+2]`, the half-maximal activity concentration (AC50) in test [2] was 88.1 µM (active). For the same compound, the result in [3], in [4], in [6], in [5] and in test [12] was inactive.
Take `O=C(c1ccc(O)cc1O)c1ccc(O)cc1O`: the AC50 in test [2] was 51.1 µM (active); in [3], 18.5 µM (active); in [12], 47.2 µM (active); in test [16], 0.133 µM (active); in test [17] it was 2.75 µM (active). The result in [5] was inactive.
With `CCOC(=O)COc1cc(-n2ncc(C(F)(F)F)c(C)c2=O)c(F)cc1Cl`, the outcome in [13] and in test [5] was inactive.
